A selection: hits, their analogues and other compounds. The true share with any hit is near 9.2%.
SMN2 splice up: SMN2 splice variant enhancement. Potency, µM (series often up to 46.1 µM), actives largely listed as activators. 210,000 tested, 2.8% active. AID 1458. HEK293 SMN2-luciferase splicing reporter, luminescence, 30-36 h; also: nearly all actives have a fitted effect of over 55% in size
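HEK293 cells carry an SMN2 minigene-luciferase reporter in which exon 7 inclusion puts luciferase in frame. Cells were seeded at 2000 cells/well, attached for 10-12 hours, then exposed to compounds for 30-36 hours at 37C before ONE-Glo luminescence.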
NPC1 prom act: NPC1 promoter activation. Potency, µM (doses to about 9.22 µM), most hits filed as activators. 320,000 tested, 2.4% active. Huh7 NPC1 promoter luciferase reporter, 24 h. AID 485313; also: nearly all actives have a fitted effect of over 60% in size
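Stable NPC1-promoter luciferase Huh7 line; cpd (DMSO) 24 h, 37 °C, 5% CO2; Amplite luciferase reagent 10 min RT; luminescence readout. qHTS format.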
FLuc modulator: counter-screen for miR-21 project: firefly luciferase inhibitors or activators | P08659 | purified FLuc, Km substrates, luminescence inhibition | Potency, µM (highest dose often 57.5 µM), hits mostly inhibitors | 360,000 tested, 6.9% active; also: nearly all actives have a fitted effect of over 55% in size
Target sequence (P08659 whole entry, looked up): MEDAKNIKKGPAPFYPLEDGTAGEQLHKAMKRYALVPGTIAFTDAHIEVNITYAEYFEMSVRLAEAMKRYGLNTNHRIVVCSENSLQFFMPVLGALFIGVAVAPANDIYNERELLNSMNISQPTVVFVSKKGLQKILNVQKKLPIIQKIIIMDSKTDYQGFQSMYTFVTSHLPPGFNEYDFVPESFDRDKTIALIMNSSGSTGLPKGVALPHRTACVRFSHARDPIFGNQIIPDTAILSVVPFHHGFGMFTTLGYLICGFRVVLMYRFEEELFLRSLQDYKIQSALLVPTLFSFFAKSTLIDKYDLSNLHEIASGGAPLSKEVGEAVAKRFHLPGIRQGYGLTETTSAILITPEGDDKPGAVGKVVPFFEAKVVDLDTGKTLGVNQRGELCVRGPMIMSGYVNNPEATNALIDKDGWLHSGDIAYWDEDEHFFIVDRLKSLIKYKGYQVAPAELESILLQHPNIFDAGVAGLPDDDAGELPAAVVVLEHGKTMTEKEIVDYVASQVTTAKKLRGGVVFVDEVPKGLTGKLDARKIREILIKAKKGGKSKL
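Purified P. pyralis luciferase (10nM final) with 10uM D-luciferin and 10uM ATP (Km levels) in 50mM Tris acetate pH 7.5, 10mM Mg acetate, 0.01% Tween-20, 0.05% BSA; qHTS 6-point titration, ~60 µM downward; luminescence read.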
ELG1 repair inh: blocks ELG1-dependent DNA repair in HEK293T cells. HEK293T ELG1-luciferase reporter, luminescence, 16 h; DNA damage induced by 5-fluorouridine. Potency, µM (titrated, usually from 46.1 µM), most hits filed as inhibitors. 330,000 tested, 2.3% active; also: nearly all actives have a fitted effect of over 55% in size
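In this reporter screen, reduction of luminescence relative to DMSO vehicle indicated activity. Compounds and 5-fluorouridine were added together to 2,000 cells per well, incubated for 16 hr at 37 °C, then developed with ONE-Glo.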
ELG1 genotox: induces genotoxicity in HEK293T cells with luciferase-tagged ELG1. HEK293T ELG1-luciferase reporter, luminescence, 16 h. Potency, µM (titrated, usually from 46 µM), usual class: activators. 330,000 tested, 1.3% active; also: nearly all actives have a fitted effect of over 60% in size
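Reporter readout depends on ELG1 protein level, which increases with genetic stress. After 16 hr compound exposure at 37 °C, luciferase activity was quantified using ONE-Glo.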
Rab9 promoter act: Rab9 promoter activation; Huh7 Rab9 promoter-luciferase reporter, luminescence, 24 h; Potency, µM (doses to about 9.22 µM), usual class: activators; 320,000 tested, 2.8% active; AID 485297; also: nearly all actives have a fitted effect of over 60% in size
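Huh7 reporter line, Rab9 promoter upstream of luciferase. Compound exposure 24 h at 37 °C in reduced-serum medium with 10% FBS. Read-out: luminescence.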
A number is an active result; – = inactive; ? = inconclusive; · = not tested or not shown; [ ] = dose if it differs, or a comment. Calls follow the shape of the dose curve; as a rule, active = well fitted curve in the direction sought with a large enough effect; inconclusive = small, poorly fitted or top-dose-only effect, or another doubt; inactive = no such curve, though single readings can be large; an effect the other way counts as inactive or inconclusive.

SMILES | SMN2 splice up | NPC1 prom act | FLuc modulator | ELG1 repair inh | ELG1 genotox | Rab9 promoter act
C=Cc1ccc(Cn2c(C)c(CNCCc3ccccc3C)c(C(=O)O)c2C)cc1 | – | · | – | · | · | ·
COc1ccc2cc(-c3ccn[nH]3)ccc2c1 | · | 2.2µM | 1.3µM | ? | 5.8µM | 1.8µM
Cc1ccc(NC(=O)Nc2cccs2)c(Cl)c1 | – | · | 8.5µM | · | · | ·
Cc1oc(-c2ccccc2)nc1CNC(=O)NC1CCCCC1 | · | · | – | · | · | ·
Cc1ccc(-n2c(=O)c3c(c4cc(C)ccc4n3C)n(CC(=O)NCc3ccccc3Cl)c2=O)cc1 | – | · | – | · | · | ·
Cc1cc(C)cc(NC(=O)COC(=O)CCCC2=NS(=O)(=O)c3ccccc3N2)c1 | – | – | – | – | – | –
O=c1oc2ccccc2cc1-c1csc(NN=C2CCCCC2)n1 | ? | ? | 13µM | ? | – | ?
CCN(CC)CCCNC(=O)/C=C/C(=O)O | · | – | – | – | – | –
COc1ccc2[nH]c(C(=O)N/N=C/c3ccccc3OC)cc2c1 | · | – | 19µM | ? | – | –
COc1ccc2nc3ccccc3nc2c1 | 11µM | 4µM | 17µM | ? | – | 2.8µM
O=C(Nc1ccc(OCc2cc(=O)n3c4c(sc3n2)CCCC4)cc1)c1ccccc1 | – | · | – | · | · | ·
C=C1CCN([C@@H](C)C(=O)NCc2ccc(Cl)cc2)S(=O)(=O)c2ccccc21 | · | – | – | ? | – | –
Cc1ccc(C)c(Nc2c(F)c(F)c(F)c(F)c2C(=O)O)c1 | – | – | 15µM | – | – | –
CCn1cc(C(=O)NC2CCC(C)CC2)c(=O)c2cc(S(=O)(=O)N3CCCCC3)ccc21 (centres undefined) | 12.6µM | ? | 21.3µM | ? | – | ?
O=C(NCc1cccnc1)C(=O)Nc1nc2ccccc2s1 | – | – | 15.1µM | ? | ? | –
COc1cc(C(=O)Nc2ccc3nc(SCc4ccc(C)cc4)sc3c2)cc(OC)c1OC | · | · | – | · | · | ·
COc1ccccc1C1C(C(C)=O)=C(C)N=c2s/c(=C\c3cc(OC)c(OC)c(OC)c3)c(=O)n21 (centres undefined) | – | – | – | 23µM | – | –
Cc1cc(C)n(CC(=O)NNC(=O)CC(C)c2ccccc2)n1 (centres undefined) | · | – | – | ? | – | –
CSc1ncccc1C(=O)OCC(=O)NC1CCCCC1 | · | – | – | ? | – | –
Cc1ccc(S(=O)(=O)NCCc2csc(-c3cccc(F)c3)n2)cc1 | · | · | – | · | · | ·
C/C(=N\NC(=O)c1cc2ccccc2cc1O)c1cccs1 | · | 0.56µM | 3.8µM | ? | ? | 0.63µM
COc1ccc(CNC(=O)c2cc(-c3ccc(OC)c(OC)c3)nc3n[nH]c(-c4ccc(C)cc4)c23)cc1 | · | · | – | · | · | ·
CCc1ccc(C(=O)N/N=C/c2ccc(Cl)cc2Cl)nc1 | – | – | 7.6µM | ? | – | –
Cc1cccc(/N=C/c2c(O)n(Cc3ccc4c(c3)OCO4)c(=O)c3ccccc23)n1 | – | – | – | – | – | –
S=C(c1ccc(-c2ccc(Br)cc2)o1)N1CCOCC1 | · | 3.5µM | 3µM | ? | ? | 2µM
SMILES | SMN2 splice up | NPC1 prom act | FLuc modulator | ELG1 repair inh | ELG1 genotox | Rab9 promoter act
COc1ccccc1NC(=O)CSc1oc(-c2ccccc2)nc1S(=O)(=O)c1ccccc1 | – | · | – | · | · | ·
COC(=O)Cc1nnc(NC(=O)c2ccccc2)s1 | · | – | – | – | – | –
COc1ccc(NS(=O)(=O)c2ccc3c(c2)NC(=O)CCS3)cc1Cl | · | – | – | – | – | –
CCOC(=O)C1CCCN(C(=O)CSCc2ccccc2)C1 (centres undefined) | – | ? | ? | ? | – | –
c1ccc2c(c1)oc1c(Nc3ccc4c(c3)OCCO4)ncnc12 | 2.82µM | ? | 2.39µM | ? | – | 1.58µM
Cc1cccc(NC(=O)c2ccc(S(=O)(=O)N(C)C)cc2)n1 | – | – | – | – | ? | –
COc1ccc(C(=O)NCC(=O)N/N=C/C(C)=C/c2ccccc2)cc1OC | – | – | 16.9µM | – | – | –
COc1ccccc1N1CCN(C(=O)CSc2nc3ccccc3nc2N2CCCCC2)CC1 | · | – | – | 16µM | – | –
C(=N\Nc1nc2ccccc2[nH]1)/c1ccc2c(c1)OCCO2 | · | ? | 0.76µM | ? | ? | 1.4µM
CCc1sc(C(=O)N(CCCOC)c2c(N)n(CC(C)C)c(=O)[nH]c2=O)cc1C | · | – | – | – | – | –
CCc1ccc(NC(=O)c2onc(C)c2Cl)cc1 | 14.1µM | 2.51µM | 3.38µM | ? | 5.17µM | 2µM
CCNc1nc(NC(C)C)nc(OCCNS(=O)(=O)c2cc(C)ccc2C)n1 | – | – | – | 21µM | – | –
COc1ccc(NC(=O)C2CCCN(C(=O)c3ccc(Cl)cc3)C2)cc1Cl (centres undefined) | · | – | – | ? | – | –
COC(=O)CSc1nnc(SCc2ccc(OC)cc2)s1 | – | – | 23.9µM | – | – | –
Cc1cccc(NC(=O)Nc2cccs2)c1C | – | · | ? | · | · | ·
CCCC(=O)N1CCN(c2ccc(NC(=O)C(C)(C)C)cc2Cl)CC1 | – | – | – | – | – | –
Cc1cccc(Cc2nnc(CCC(=O)N(CC3CC3)CC3CCCO3)o2)c1 (centres undefined) | · | ? | 21.3µM | ? | ? | ?
Cc1cccc(Nc2nc(-c3ccncc3)cs2)c1 | – | – | 16.9µM | ? | – | ?
CN1C(C(=O)NCCc2cccs2)CC2Cn3c(nc4ccccc43)C21 (centres undefined) | · | – | – | – | – | –
Cc1cc(C(=O)COC(=O)c2n[nH]c3ccccc23)c(C)n1C | 2.8µM | 2.8µM | 1.3µM | ? | 1.2µM | 0.5µM
CC(C)S(=O)(=O)C1=NSC2=NC(=O)/C(=C\c3ccc(-c4cccc(C(=O)O)c4)o3)C(=N)N21 | – | – | 13µM | – | – | –
O=C(O)CCn1ccc2cc(S(=O)(=O)N3CCCCC3)ccc21 | – | · | – | · | · | ·
COc1ccc(C(=O)Nc2cc(C(F)(F)F)ccc2-n2cncn2)cc1 | – | – | – | – | – | –
Cc1ncc(CO)c(/C=N/NC(=S)Nc2ccc(C(C)C)cc2)c1O | · | – | 13.5µM | ? | – | –
COc1ccc(N2CCN(c3cc(C)c4ccccc4n3)CC2)cc1 | – | – | – | – | – | –
SMILES | SMN2 splice up | NPC1 prom act | FLuc modulator | ELG1 repair inh | ELG1 genotox | Rab9 promoter act
Cc1ccc(-c2noc(-c3nnn(CC(=O)Nc4ccc(C)cc4Cl)c3N)n2)cc1 | · | · | – | · | · | ·
O=C(N/N=C/c1cccs1)c1ccc2ncccc2c1 | – | – | ? | ? | – | –
O=C(COc1ccc(Cl)cc1Cl)NN=C1CCCCC1 | – | – | 7.57µM | – | – | –
O=C(O)COc1ccc(/C=C/c2ccc3cccc([N+](=O)[O-])c3n2)cc1 | – | – | 2.7µM | – | – | –
O=C(/C=C/c1ccc2c(c1)OCO2)Nc1nc(-c2ccccc2)cs1 | – | – | 3µM | 18µM | – | –
CC1=C(C(=O)OCc2ccccc2)C(c2ccc([N+](=O)[O-])cc2)NC(=O)N1 (centres undefined) | · | – | – | ? | – | –
CCOC(=O)N1CCC(=NNc2nc3ccccc3s2)CC1 | · | 2.51µM | 3.38µM | ? | ? | 3.98µM
